# In the library only some 28% were active in any assay of this set; here they are far more common.
# CYP2C19 inhib: blockers of cytochrome P450 2C19 activity – biochemical, luminescence, ADME assay, primary screen; inhibition, % at 5 µM; 96,000 compounds, 21% hits; CYP2C19 Supersomes, luciferin-H EGE luminescence, 30 min; P33261;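 active = CYP2C19 inhibition above a set limit at 5 µM in the primary screen, cut at about 50% in these data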;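 note: plate controls were negative control wells for no effect and 2.5 mM tranylcypromine positive control for full effect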
# CYP2C9 activ: human CYP2C9 activators, primary screen, biochemical, luminescence; recombinant CYP2C9, luciferin-H conversion; stronger effect = higher value; factor 1 = untreated enzyme, 0 = blocked; 96,000 compounds, 1.4% hits; Cytochrome P450 2C9 (Homo sapiens), P11712; activation factor at 5 µM;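 active = activation factor of 2 or more for CYP2C9 at a 5 µM dose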;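 note: 0 = sulfaphenazole-blocked wells and 1 = vehicle-only wells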
# CYP2C19 activ: human CYP2C19 activators, primary screen, biochemical, luminescence; 96,000 tested, under 10 active; recombinant CYP2C19, luciferin-H EGE luminescence; stronger effect = higher value; 0 = fully inhibited enzyme, 1 = untreated enzyme; activation factor at 5 µM;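 active = activation factor of at least 2 at 5 µM in the primary screen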;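 note: 0 = wells with 2.5 mM tranylcypromine and 1 = vehicle-only wells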
# CYP2C9 inhib: blockers of cytochrome P450 2C9 activity – biochemical, luminescence, ADME assay, primary screen; CYP2C9 Supersomes, luciferin-H conversion; inhibition, % at 5 µM; 96,000 compounds, 20% hits;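 active = blocking of liver enzyme CYP2C9 beyond about 50% at 5 µM, limit read from the data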
# PLK1 PBD inh: Plk1 polo box domain binding inhibitors, primary screen, biochemical, fluorescence polarization | 97,000 compounds, 0.13% hits | AID 693, 2007 | inhibition, %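 (tested at about 20 µM)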 | Serine/threonine-protein kinase PLK1 (Homo sapiens), P53350 | Plk1 PBD phosphopeptide binding; in the data active = inhibition above about 34%, passing the limit was not always enough
# Target sequence (P53350 whole entry, looked up, the tested form may be a part): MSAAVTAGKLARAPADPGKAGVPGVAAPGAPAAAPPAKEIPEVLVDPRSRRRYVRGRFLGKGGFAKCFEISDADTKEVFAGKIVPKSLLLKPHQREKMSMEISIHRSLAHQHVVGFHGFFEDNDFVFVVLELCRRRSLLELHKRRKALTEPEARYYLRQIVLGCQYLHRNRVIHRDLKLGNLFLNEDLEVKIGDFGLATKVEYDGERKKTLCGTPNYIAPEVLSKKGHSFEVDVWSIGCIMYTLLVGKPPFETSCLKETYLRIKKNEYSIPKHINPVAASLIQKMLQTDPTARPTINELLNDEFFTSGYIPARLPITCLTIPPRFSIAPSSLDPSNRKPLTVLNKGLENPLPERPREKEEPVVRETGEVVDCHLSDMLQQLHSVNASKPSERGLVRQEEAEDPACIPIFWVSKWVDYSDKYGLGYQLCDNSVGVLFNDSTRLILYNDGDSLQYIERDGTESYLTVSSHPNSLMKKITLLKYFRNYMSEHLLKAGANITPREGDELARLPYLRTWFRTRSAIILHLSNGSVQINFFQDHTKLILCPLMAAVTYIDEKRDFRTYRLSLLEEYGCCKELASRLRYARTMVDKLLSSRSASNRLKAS
# PLK1 inh: human PLK1 kinase inhibitors, primary screen, biochemical, TR-FRET; recombinant PLK1 kinase, TR-FRET peptide phosphorylation; inhibition, % at 10 µM; 97,000 compounds, 0.53% hits;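 active = inhibition of 50% or more in the single-concentration screen; inactive = inhibition below 50%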;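 note: 0% = DMSO max control and 100% = H-89 dihydrochloride min control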
# * marks the source's active call; other numbers are inactive results; . = no result shown.
SMILES,CYP2C19 inhib,CYP2C9 activ,CYP2C19 activ,CYP2C9 inhib,PLK1 PBD inh,PLK1 inh
CCc1nnc2n1N=C(c1ccc(-c3ccc(Cl)cc3Cl)o1)CS2,.,.,.,.,-36,-12
CCOC(=O)N1CCN(c2nc(-c3ccc(F)cc3)cs2)CC1,31,0.6,0.7,36,9,-11
COCCCN1CN(S(=O)(=O)c2ccc(Cl)cc2)c2nc3ccccc3nc21,98*,0,0,99*,29,-2
O=S(=O)(c1ccc(Br)s1)N1CCCCC1,73*,1.1,0.3,-6,0,-10
CCOC(=O)CC1=C(C#N)C(c2cccnc2)C(C(=O)OCC)=C(N)O1 (stereo not given),73*,0.2,0.3,75*,.,.
CC(C)C[C@H](NC(=O)OC(C)(C)C)c1nnc(SCc2ccccc2)o1,74*,0.4,0.3,65*,-14,0
CCOc1ccccc1N1CCN(C/C=C/c2ccc(N(C)C)cc2)CC1,17,1,0.8,1,8,-10
ONC(=Nc1ccccc1)C(=Nc1ccccc1)NO,26,1,0.7,-2,-9,-18
O=C(c1ccco1)c1cn(CC(=O)N2CCCc3ccccc32)c2ccccc12,98*,0,0,100*,-10,-11
COc1cc(NS(=O)(=O)c2ccc3c(c2)oc(=O)n3C)cc(OC)c1OC,46,0.3,0.5,71*,5,-11
O=C(CCc1c[nH]c2ccccc12)NC1CC1,40,0.9,0.6,7,-6,-6
Cc1ccsc1/C=N/NC(=O)CSCc1ccc(Cl)cc1,51*,0.8,0.5,22,-2,-12
Cc1cccc(N/C=C/C(=C(C#N)C#N)N(C)C)c1,76*,0.1,0.2,87*,-10,-9
O=C(c1cc2ccccc2c(=O)o1)N1CCc2ccccc2C1,44,2.5*,0.6,-150,-10,-9
Cc1nc2ncnn2c(C)c1CCC(=O)Oc1ccccc1,21,0.9,0.8,8,20,-13
O=C(CCC1(C(=O)O)CCC(=O)NC1)NCc1ccccc1 (stereo not given),3,1,1,-4,-9,-9
CCS(=O)(=O)n1nc(-c2ccccc2)cc1N,67*,0.9,0.3,7,-3,-11
COc1ccccc1C(=O)Nc1ccc2c(c1)OCCO2,11,2.1*,0.9,-108,-10,-9
CCOC(=O)c1c(C)c(C(=O)NCCCOC(C)C)c(C)n1C,40,1.5,0.6,-48,.,.
CCOC(=O)Nc1ccc2c(c1)OCO2,22,0.9,0.8,10,-16,-11
CCCOc1cccc(NC(=O)c2cc(C)oc2C)c1,16,0.9,0.8,9,-3,-12
CCn1c(-c2ccccc2Cl)nn(CC(=O)Nc2ccccc2C)c1=S,51*,1,0.5,-1,14,1
O=C(NCCCn1ccnc1)C(=O)NCc1ccccc1,.,.,.,.,11,-3
CCS(=O)(=O)c1ccc2oc(SCC(=O)NCCC3=CCCCC3)nc2c1,44,0.3,0.6,72*,-4,-15
O=c1cc(O)nc(SC23CC4CC(CC(C4)C2)C3)[nH]1,-6,1,1.1,0,12,-11
COc1ccc(-c2nnn(CC(=O)N(CC(=O)NCCC(C)C)Cc3cccs3)n2)cc1OC,43,0.5,0.6,49,-11,-4

# Assay outcomes as filed in PubChem BioAssay.
